Experimental data published in PubChem BioAssay (EPA / NIEHS).
Activity calls are given as the source filed them. How the source made its calls: active means hit-call score of the fitted dose curve at least 0.9, where 1 is the maximum; inactive means score below 0.9.

Experiments:
Details in all cases: mRNA level, 48 h; actives raise or lower the signal
CYP2C9 (gene 1559) = test: LTEA_HepaRG_CYP2C9: Life Technologies and Expression Analysis (LTEA) Assay for CYP2C9 using HepaRG (AID 2283484)
Outline: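 CYP2C9 transcript level, quantified by TaqMan qRT-PCR against three housekeeping genes, was fitted bidirectionally relative to 0.5% DMSO. HepaRG cultures were treated 48 h, in duplicate, at eight half-log concentrations topping at 100 uM.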

CYP2E1 (gene 1571) = test: LTEA_HepaRG_CYP2E1: Life Technologies and Expression Analysis (LTEA) Assay for CYP2E1 using HepaRG (AID 2283485)
Outline: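 CYP2E1 transcript measured by Fluidigm qRT-PCR against three housekeeping genes in human HepaRG cells treated 48 h (top 100 uM, half-log steps, 0.5% DMSO vehicle). Gain or loss fitted relative to DMSO baseline.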

CYP4A11 (gene 1579) = test: LTEA_HepaRG_CYP4A11: Life Technologies and Expression Analysis (LTEA) Assay for CYP4A11 using HepaRG (AID 2283486)
Outline: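 Differentiated HepaRG cells, serum-free induction medium, exposed 48 h in duplicate to 8-point half-log series from 100 uM in 0.5% DMSO. CYP4A11 mRNA measured by qRT-PCR, normalized to ACTB, GAPDH, POLR2A; bidirectional fit versus DMSO.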

[1] = read-out: Cytochrome P450 3A4 (Homo sapiens) (UniProt P08684); test: LTEA_HepaRG_CYP3A4: Life Technologies and Expression Analysis (LTEA) Assay for CYP3A4 using HepaRG (AID 2283487)
Outline: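 HepaRG, 48 h exposure, 8-pt CRC from 100 uM (half-log), 0.5% DMSO, duplicates; serum-free induction medium. Readout: CYP3A4 mRNA, qRT-PCR, ACTB/GAPDH/POLR2A normalization. Bidirectional fit vs DMSO.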

[2] = read-out: DNA damage-inducible transcript 3 (DDIT3), DDIT3 (gene 1649); test: LTEA_HepaRG_DDIT3: Life Technologies and Expression Analysis (LTEA) Assay for DNA damage-inducible transcript 3 (DDIT3) using HepaRG (AID 2283488)
Outline: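 DDIT3 transcript was quantified by qRT-PCR with ACTB/GAPDH/POLR2A normalization after 48 h chemical treatment of differentiated HepaRG cells in 0.5% DMSO. Dosing was eight-point, half-log, top 100 uM, duplicate wells. Curves fitted bidirectionally versus DMSO.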

[3] = read-out: Pro-epidermal growth factor (Homo sapiens) (UniProt P01133); test: LTEA_HepaRG_EGF: Life Technologies and Expression Analysis (LTEA) Assay for Epidermal growth factor (EGF) using HepaRG (AID 2283489)
Outline: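 Differentiated human HepaRG cells, plated 48 h then switched to serum-free induction medium, were exposed for 48 h to test chemicals (8-point half-log series, top 100 uM, 0.5% DMSO). EGF mRNA was quantified by qRT-PCR, normalized to ACTB, GAPDH, POLR2A.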

[4] = read-out: Early growth response protein 1 (EGR1) transcription factor, EGR1 (gene 1958); test: LTEA_HepaRG_EGR1: Life Technologies and Expression Analysis (LTEA) Assay for Early growth response protein 1 (EGR1) transcription factor using HepaRG (AID 2283490)
Outline: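 EGR1 transcript levels quantified by qRT-PCR (Fluidigm arrays) against three housekeeping genes after 48 h chemical exposure of HepaRG cells. Eight-point half-log series topping at 100 uM, 0.5% DMSO vehicle, analyzed for gain or loss.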

[5] = read-out: Ezrin (EZR), EZR (gene 7430); test: LTEA_HepaRG_EZR: Life Technologies and Expression Analysis (LTEA) Assay for Ezrin (EZR) using HepaRG (AID 2283491)
Outline: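 Read-out is EZR transcript level by qRT-PCR, normalized to three housekeeping genes and fitted bidirectionally against the DMSO control. Human HepaRG cells received test chemicals for 48 h at eight half-log concentrations up to 100 uM in 0.5% DMSO.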

[6] = read-out: Cytochrome P450 3A7 (Homo sapiens) (UniProt P24462); test: LTEA_HepaRG_CYP3A7: Life Technologies and Expression Analysis (LTEA) Assay for CYP3A7 using HepaRG (AID 2283492)
Outline: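 HepaRG cells plated 48 h, then dosed in serum-free induction medium for 48 h at 8 concentrations (top 100 uM, half-log steps, 0.5% DMSO). CYP3A7 mRNA by qRT-PCR, normalised to ACTB/GAPDH/POLR2A; bidirectional fit versus DMSO.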

CYP3A5 (gene 1577) = test: LTEA_HepaRG_CYP3A5: Life Technologies and Expression Analysis (LTEA) Assay for CYP3A5 using HepaRG (AID 2283493)
Outline: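 mRNA levels were quantified by qRT-PCR on Fluidigm arrays and normalized to three housekeeping genes. Differentiated HepaRG cells received 48 h exposure (top 100 uM, half-log steps, 0.5% DMSO vehicle, duplicate); bidirectional fitting versus DMSO.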

[7] = read-out: Fatty Acid-Binding Protein 1 (FABP1), FABP1 (gene 2168); test: LTEA_HepaRG_FABP1: Life Technologies and Expression Analysis (LTEA) Assay for Fatty Acid-Binding Protein 1 (FABP1) using HepaRG (AID 2283494)
Outline: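 FABP1 expression by TaqMan qRT-PCR, normalised to three housekeeping genes, in HepaRG cells after 48 h chemical treatment. Eight-point half-log series topping at 100 uM in 0.5% DMSO, duplicates; gain or loss fitted relative to vehicle.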

[8] = read-out: Cytochrome P450 7A1 (Homo sapiens) (UniProt P22680); test: LTEA_HepaRG_CYP7A1: Life Technologies and Expression Analysis (LTEA) Assay for Cytochrome P450 7A1 (CYP7A1) using HepaRG (AID 2283496)
Outline: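 HepaRG, 48 h exposure, 8-pt half-log series from 100 uM, 0.5% DMSO vehicle, duplicates. Readout: TaqMan qRT-PCR mRNA vs three housekeeping genes; bidirectional curve fit against DMSO baseline.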

[9] = read-out: Glutathione S-Transferase (GSTA2), GSTA2 (gene 2939); test: LTEA_HepaRG_GSTA2: Life Technologies and Expression Analysis (LTEA) Assay for Glutathione S-Transferase (GSTA2) using HepaRG (AID 2283497)
Outline: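 GSTA2 transcript levels came from Fluidigm TaqMan qRT-PCR normalized to three housekeeping genes, fitted in both directions against DMSO. HepaRG cultures received chemicals for 48 h in serum-free induction medium (0.5% DMSO), 8 half-log concentrations up to 100 uM, duplicate.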

[10] = read-out: Glutamate-cysteine ligase catalytic (GCLC), GCLC (gene 2729); test: LTEA_HepaRG_GCLC: Life Technologies and Expression Analysis (LTEA) Assay for Glutamate-cysteine ligase catalytic (GCLC) using HepaRG (AID 2283498)
Outline: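 Expression by TaqMan qRT-PCR, normalized to three housekeeping genes (ACTB, GAPDH, POLR2A), with up- or down-regulation fitted against DMSO. HepaRG cells dosed in duplicate for 48 h with 8 half-log concentrations up to 100 uM, vehicle 0.5% DMSO.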

[11] = read-out: growth arrest and DNA damage 45 (GADD45G), GADD45G (gene 10912); test: LTEA_HepaRG_GADD45G: Life Technologies and Expression Analysis (LTEA) Assay for growth arrest and DNA damage 45 (GADD45G) using HepaRG (AID 2283499)
Outline: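 Differentiated human HepaRG cells in serum-free induction medium were exposed for 48 h to 8 half-log concentrations up to 100 uM in 0.5% DMSO, in duplicate. GADD45G mRNA was measured by TaqMan qRT-PCR, normalised to ACTB, GAPDH and POLR2A, and fitted bidirectionally against DMSO.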

[12] = read-out: Glutamate-cysteine ligase regulatory (GCLM), GCLM (gene 2730); test: LTEA_HepaRG_GCLM: Life Technologies and Expression Analysis (LTEA) Assay for Glutamate-cysteine ligase regulatory (GCLM) using HepaRG (AID 2283500)
Outline: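 GCLM expression quantified by qRT-PCR, normalized to three housekeeping genes, after 48 h chemical treatment of HepaRG cells in duplicate at 8 concentrations (top 100 uM, half-log steps, 0.5% DMSO). Changes fitted both directions against vehicle.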

[13] = read-out: Glutathione S-transferase M3 (GSTM3), GSTM3 (gene 2947); test: LTEA_HepaRG_GSTM3: Life Technologies and Expression Analysis (LTEA) Assay for Glutathione S-transferase M3 (GSTM3) using HepaRG (AID 2283501)
Outline: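 Differentiated HepaRG cells in serum-free induction medium were exposed in duplicate for 48 h to 8 half-log concentrations up to 100 uM in 0.5% DMSO. GSTM3 mRNA was measured by TaqMan qRT-PCR, normalized to ACTB/GAPDH/POLR2A, and fitted bidirectionally versus DMSO.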

[14] = read-out: Heat shock 70 kDa protein 1 (HSPA1A), gene 3303; test: LTEA_HepaRG_HSPA1A: Life Technologies and Expression Analysis (LTEA) Assay for Heat shock 70 kDa protein 1 (HSPA1A) using HepaRG (AID 2283502)
Outline: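 HSPA1A expression measured by qRT-PCR with ACTB/GAPDH/POLR2A normalization; curves fitted in both directions relative to DMSO vehicle. Exposure: 48 h in HepaRG cells, duplicate 8-point half-log series from 100 uM, 0.5% DMSO, serum-free induction medium.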

[15] = read-out: Hypoxia-inducible factor 1-alpha (Homo sapiens) (UniProt Q16665); test: LTEA_HepaRG_HIF1A: Life Technologies and Expression Analysis (LTEA) Assay for Hypoxia-inducible factor 1 (HIF1A) Trancription factor using HepaRG (AID 2283503)
Outline: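 HIF1A transcript level read by qRT-PCR (ACTB, GAPDH, POLR2A normalization) after 48 h chemical exposure of HepaRG cultures. Eight half-log concentrations, top 100 uM, 0.5% DMSO vehicle, duplicates; bidirectional curve fit against DMSO baseline.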

[16] = read-out: Cytochrome P450 4A22 (Homo sapiens) (UniProt Q5TCH4); test: LTEA_HepaRG_CYP4A22: Life Technologies and Expression Analysis (LTEA) Assay for Cytochrome P450 4A22 (CYP4A22) using HepaRG (AID 2283495)
Outline: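 qRT-PCR of CYP4A22 mRNA (Fluidigm TaqMan, normalized to three housekeeping genes) after 48 h chemical exposure of HepaRG cells; 8-point half-log series, top 100 uM, 0.5% DMSO vehicle. Bidirectional curve fitting vs DMSO baseline.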

Chain of Cytochrome P450 3A7 (Homo sapiens) (P24462 whole entry, looked up): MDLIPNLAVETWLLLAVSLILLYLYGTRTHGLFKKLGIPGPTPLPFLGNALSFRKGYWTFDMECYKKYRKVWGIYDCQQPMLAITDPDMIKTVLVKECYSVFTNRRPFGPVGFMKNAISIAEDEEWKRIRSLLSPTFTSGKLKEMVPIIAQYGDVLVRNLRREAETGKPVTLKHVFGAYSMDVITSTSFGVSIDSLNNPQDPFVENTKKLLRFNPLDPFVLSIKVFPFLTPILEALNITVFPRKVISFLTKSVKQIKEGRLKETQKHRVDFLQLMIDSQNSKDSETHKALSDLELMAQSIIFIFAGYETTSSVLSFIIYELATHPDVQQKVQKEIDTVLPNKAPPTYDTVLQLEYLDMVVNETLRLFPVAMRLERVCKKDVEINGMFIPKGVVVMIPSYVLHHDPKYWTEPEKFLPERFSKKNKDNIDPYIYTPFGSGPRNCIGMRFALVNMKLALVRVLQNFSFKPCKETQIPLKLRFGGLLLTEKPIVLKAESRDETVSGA
Chain of Cytochrome P450 3A4 (Homo sapiens) (P08684 whole entry, looked up): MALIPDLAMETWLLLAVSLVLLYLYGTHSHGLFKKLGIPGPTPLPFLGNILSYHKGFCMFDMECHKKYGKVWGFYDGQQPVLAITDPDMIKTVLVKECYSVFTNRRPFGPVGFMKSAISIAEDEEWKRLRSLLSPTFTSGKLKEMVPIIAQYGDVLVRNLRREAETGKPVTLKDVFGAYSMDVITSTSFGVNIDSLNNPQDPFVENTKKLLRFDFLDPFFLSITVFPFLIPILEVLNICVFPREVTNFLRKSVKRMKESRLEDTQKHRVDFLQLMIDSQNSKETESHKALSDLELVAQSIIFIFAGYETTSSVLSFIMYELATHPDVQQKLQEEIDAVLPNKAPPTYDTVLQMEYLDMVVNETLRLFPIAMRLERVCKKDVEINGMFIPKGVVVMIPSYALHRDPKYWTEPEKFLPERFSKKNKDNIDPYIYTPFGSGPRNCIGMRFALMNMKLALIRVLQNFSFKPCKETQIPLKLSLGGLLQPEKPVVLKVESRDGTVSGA
Chain of Hypoxia-inducible factor 1-alpha (Homo sapiens) (Q16665 whole entry, looked up): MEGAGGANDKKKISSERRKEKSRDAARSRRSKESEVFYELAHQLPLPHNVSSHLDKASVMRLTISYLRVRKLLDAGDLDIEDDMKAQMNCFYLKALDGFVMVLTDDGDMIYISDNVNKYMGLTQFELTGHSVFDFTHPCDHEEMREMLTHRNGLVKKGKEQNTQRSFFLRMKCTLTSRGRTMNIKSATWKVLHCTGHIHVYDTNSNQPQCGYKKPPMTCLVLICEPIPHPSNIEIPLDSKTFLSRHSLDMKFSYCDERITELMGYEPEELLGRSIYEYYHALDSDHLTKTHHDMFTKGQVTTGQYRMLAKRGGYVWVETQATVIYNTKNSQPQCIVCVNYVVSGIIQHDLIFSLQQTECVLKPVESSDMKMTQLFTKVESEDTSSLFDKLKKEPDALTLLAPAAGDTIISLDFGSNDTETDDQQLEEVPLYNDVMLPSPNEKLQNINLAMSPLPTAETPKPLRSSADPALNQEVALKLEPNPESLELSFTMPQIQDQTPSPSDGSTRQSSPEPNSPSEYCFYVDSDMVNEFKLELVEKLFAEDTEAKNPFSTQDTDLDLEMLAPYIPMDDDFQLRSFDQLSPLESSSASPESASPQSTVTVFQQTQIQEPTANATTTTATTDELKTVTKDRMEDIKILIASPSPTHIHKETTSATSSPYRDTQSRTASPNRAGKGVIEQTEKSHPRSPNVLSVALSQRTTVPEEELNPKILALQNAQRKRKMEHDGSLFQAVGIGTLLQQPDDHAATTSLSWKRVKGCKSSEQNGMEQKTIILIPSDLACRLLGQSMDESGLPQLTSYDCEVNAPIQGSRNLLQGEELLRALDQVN

With `CCOP(=O)(OCC)Oc1cc(C)nc(C(C)C)n1` as the compound, how does the outcome (CYP2C9 (gene 1559)) read?
The outcome was “inactive”.

What about the outcome (CYP2E1 (gene 1571)) of the same compound?
Its outcome is “inactive”.

What about the outcome (CYP4A11 (gene 1579)) of the same compound?
The outcome was “inactive”.

What about the outcome [1] of the same compound?
Its outcome is “inactive”.

What about the outcome [2] of the same compound?
The outcome was “inactive”.

And the outcome [3]?
Its outcome is “inactive”.

And the outcome [4]?
Its outcome is “inactive”.

And the outcome [5]?
Its outcome is “inactive”.

And the outcome [6]?
The outcome was “inactive”.

And the outcome (CYP3A5 (gene 1577))?
Its outcome is “inactive”.

And the outcome [7]?
The outcome was “inactive”.

What about the outcome [8] of the same compound?
Its outcome is “inactive”.

What about the outcome [9] of the same compound?
The outcome was “inactive”.

And the outcome [10]?
The outcome was “inactive”.

What about the outcome [11] of the same compound?
Its outcome is “inactive”.

And the outcome [12]?
The outcome was “inactive”.

And the outcome [13]?
Its outcome is “inactive”.

What about the outcome [14] of the same compound?
Its outcome is “inactive”.

And the outcome [15]?
Its outcome is “inactive”.

Which results are given for `CC[C@H](C)[C@H]1O[C@]2(C=C[C@@H]1C)C[C@@H]1C[C@@H](C/C=C(\C)[C@@H](O[C@H]3C[C@H](OC)[C@@H](O[C@H]4C[C@H](OC)[C@@H](NC)[C@H](C)O4)[C@H](C)O3)[C@@H](C)/C=C/C=C3\CO[C@@H]4[C@H](O)C(C)=C[C@@H](C(=O)O1)[C@]34O)O2`?
outcome (CYP2C9 (gene 1559)): inactive; AC50 (CYP2E1 (gene 1571)): 5.32 µM (active); AC50 (CYP4A11 (gene 1579)): 11.7 µM (active); AC50 [1]: 23.1 µM (active); AC50 [2]: 13.1 µM (active); AC50 [3]: 81.5 µM (active); AC50 [4]: 29 µM (active); AC50 [5]: 79.5 µM (active); AC50 [6]: 19.9 µM (active); AC50 (CYP3A5 (gene 1577)): 22.7 µM (active); AC50 [7]: 14.6 µM (active); outcome [8]: inactive; AC50 [9]: 23.3 µM (active); AC50 [10]: 50 µM (active); AC50 [11]: 2.78 µM (active); outcome [12]: inactive; outcome [13]: inactive; AC50 [14]: 20.4 µM (active); AC50 [15]: 74.3 µM (active)

How did the outcome (CYP2C9 (gene 1559)) turn out when `CCC(=O)Nc1ccc(Cl)c(Cl)c1` was run?
Its outcome is “inactive”.

And the AC50 (CYP2E1 (gene 1571))?
The AC50 was 50 µM (active).

What about the AC50 (CYP4A11 (gene 1579)) of the same compound?
Its AC50 is 50 µM (active).

And the outcome [1]?
Its outcome is “inactive”.

What about the outcome [2] of the same compound?
Its outcome is “inactive”.

And the outcome [4]?
Its outcome is “inactive”.

What about the outcome [5] of the same compound?
The outcome was “inactive”.

What about the outcome [6] of the same compound?
The outcome was “inactive”.

And the outcome (CYP3A5 (gene 1577))?
The outcome was “inactive”.

And the AC50 [7]?
The AC50 was 9.92 µM (active).

And the outcome [16]?
Its outcome is “inactive”.

What about the outcome [8] of the same compound?
The outcome was “inactive”.

And the AC50 [9]?
The AC50 was 72.5 µM (active).

And the outcome [10]?
Its outcome is “inactive”.

And the outcome [11]?
Its outcome is “inactive”.

What about the AC50 [12] of the same compound?
The AC50 was 50 µM (active).

What about the outcome [13] of the same compound?
Its outcome is “inactive”.

What about the outcome [14] of the same compound?
Its outcome is “inactive”.

What about the outcome [15] of the same compound?
The outcome was “inactive”.
